In PubChem BioAssay (NCI) one finds growth data, which are given here for 7 compounds.

Experiment in all cases: NCI-60 one-dose screen, 48 h (100 = growth as untreated, 0 = no growth, -100 = all killed)
In one test the test system is SK-MEL-2 melanoma. Conditions: 10 µM unless noted.
Another test has as its system EKVX NSCLC. Conditions: 10 µM unless noted.
Another test relates to SN12C renal. As to conditions: 10 µM unless noted.
The test system of the next test is UO-31 renal. Conditions: 10 µM unless noted.
Another test concerns TK-10 renal. Conditions: 10 µM unless noted.
The next test relates to ACHN renal. As to conditions: 10 µM unless noted.
The next test deals with CAKI-1 renal. As to conditions: 10 µM unless noted.
The subject of the next test is A498 renal. Conditions: 10 µM unless noted.
A further test relates to CCRF-CEM leukemia. Conditions: 10 µM unless noted.
The next test relates to MOLT-4 leukemia. Conditions: 10 µM unless noted.
A further test relates to SR leukemia. As to conditions: 10 µM unless noted.
In another test the test system is RPMI-8226 leukemia. As to conditions: 10 µM unless noted.
A further test concerns OVCAR-8 ovarian. Conditions: 10 µM unless noted.
In a further test the test system is OVCAR-5 ovarian. As to conditions: 10 µM unless noted.
The subject of the next test is SK-OV-3 ovarian. As to conditions: 10 µM unless noted.
The test system of the next test is IGROV1 ovarian. As to conditions: 10 µM unless noted.
Another test has as its system OVCAR-3 ovarian. Conditions: 10 µM unless noted.
For a further test, the system named is HS 578T breast. Conditions: 10 µM unless noted.
A further test deals with NCI/ADR-RES ovarian. Conditions: 10 µM unless noted.
For a further test, the system named is OVCAR-4 ovarian. As to conditions: 10 µM.

SMILES strings stand for the structures. Compounds without any hit were thinned out: in the full panel of roughly 83,000, 20% have a hit.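 48-hour exposure, single concentration, 96-well plates; percent growth endpoint where 0 means no net growth. Active: below 10.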 A number with no mark means an inactive call. Activity calls are given as the source filed them.

As to `COc1ncc(-c2ccc3nc(N)n(-c4ccccc4C(F)(F)F)c(=O)c3c2)cc1S(=O)(=O)Nc1ccc(F)cc1F`, the growth was 29.2% in the test with SK-MEL-2 melanoma; 20.9% with EKVX NSCLC; 56% in the test on SN12C renal; -13.4% (active) with UO-31 renal; 54.5% in the test on TK-10 renal; 69.3% in the test with ACHN renal. For the same compound, the growth was 17.3% in the test on CAKI-1 renal; -22.2% (active) with A498 renal; 24.5% in the test on CCRF-CEM leukemia; 74.5% with MOLT-4 leukemia; 39% with SR leukemia; 2.65% (active) in the test with RPMI-8226 leukemia. Further, the growth is 50.1% in the test with OVCAR-8 ovarian; 14.7% in the test with OVCAR-5 ovarian; 72.1% in the test with SK-OV-3 ovarian; 8.17% (active) in the test with IGROV1 ovarian; 6.35% (active) in the test on OVCAR-3 ovarian; 42.3% in the test on HS 578T breast.

`Cn1cc(-c2noc(-c3cn(C)c4ncc(F)cc34)n2)c2cc(Br)ccc21`: the growth in the test with SK-MEL-2 melanoma was 103%; in the test with EKVX NSCLC, 58.4%; with SN12C renal it was 60.2%; in the test on UO-31 renal it was 79.8%; in the test on TK-10 renal, 46.5%; in the test on ACHN renal, 40.3%. Further, the growth was 53.5% in the test on CAKI-1 renal; 91.9% in the test on A498 renal; 80.8% in the test with CCRF-CEM leukemia; 71.1% in the test on MOLT-4 leukemia; 37.1% with SR leukemia; 87.9% with RPMI-8226 leukemia. Moreover, the growth with OVCAR-8 ovarian was 55.2%; in the test on OVCAR-5 ovarian, 64.4%; in the test on SK-OV-3 ovarian it was 84.4%; in the test with IGROV1 ovarian it was 73.3%; in the test on OVCAR-3 ovarian, 38.5%; in the test with HS 578T breast it was 58.7%. Moreover, in the test with NCI/ADR-RES ovarian, the growth was 61.5%.

For the compound `CCOC(=O)c1cc(C#N)n2ncc3ccccc3c12`, the growth with SK-MEL-2 melanoma is 108%; in the test with EKVX NSCLC, 94.9%; with SN12C renal, 95.3%; in the test with UO-31 renal it was 84.1%; in the test on TK-10 renal, 91.4%; in the test on ACHN renal, 91.6%. In addition, the growth was 86.5% with CAKI-1 renal; 72.4% in the test with A498 renal; 106% in the test with CCRF-CEM leukemia; 89.7% in the test on MOLT-4 leukemia; 98.4% in the test on SR leukemia; 105% in the test with RPMI-8226 leukemia. Besides, the growth in the test with OVCAR-8 ovarian was 97.7%; in the test with OVCAR-5 ovarian it was 84.7%; with SK-OV-3 ovarian, 107%; with IGROV1 ovarian, 92.4%; in the test on OVCAR-3 ovarian it was 103%; with HS 578T breast, 98.3%.

As to `CC(C)=CCC[C@](C)(O)[C@H]1CC[C@]2(C)[C@@H]1CC[C@@H]1[C@@]3(C)CC/C(=N/O)C(C)(C)[C@@H]3CC[C@]12C`, the growth with SK-MEL-2 melanoma is -23.2% [100 µM] (active); in the test with EKVX NSCLC, 2.6% [100 µM] (active); in the test with SN12C renal, -42.4% [100 µM] (active); in the test on UO-31 renal, -17.7% [100 µM] (active); with TK-10 renal, -39.1% [100 µM] (active); in the test with ACHN renal, -72% [100 µM] (active). Besides, the growth was -58.4% [100 µM] (active) in the test on CAKI-1 renal; -15.7% [100 µM] (active) in the test on A498 renal; 23.1% [100 µM] with CCRF-CEM leukemia; 2.24% [100 µM] (active) with MOLT-4 leukemia; 12.5% [100 µM] in the test on SR leukemia; -2.67% [100 µM] (active) in the test on RPMI-8226 leukemia. Also, the growth in the test on OVCAR-8 ovarian was -69.7% [100 µM] (active); in the test on OVCAR-5 ovarian, 2.17% [100 µM] (active); with SK-OV-3 ovarian it was 12.4% [100 µM]; in the test with IGROV1 ovarian it was -66.5% [100 µM] (active); with OVCAR-3 ovarian, -42.3% [100 µM] (active); with HS 578T breast, -13% [100 µM] (active). In the test on NCI/ADR-RES ovarian, the growth was -10.9% [100 µM] (active).

Take `COc1ccc(NCc2cn(-c3ccc(C(=O)O)cc3)nc2-c2ccc(C(=O)O)cc2)cc1C(F)(F)F`: the growth in the test on SK-MEL-2 melanoma was 106%; in the test with EKVX NSCLC, 84.2%; in the test with SN12C renal, 95.3%; with UO-31 renal, 88.1%; in the test on TK-10 renal it was 83%; in the test on ACHN renal, 98.1%. The growth in the test with CAKI-1 renal was 86.3%; in the test on A498 renal, 81.2%; in the test on CCRF-CEM leukemia, -50.4% (active); in the test on MOLT-4 leukemia, 123%; in the test with SR leukemia, 131%; in the test on RPMI-8226 leukemia, 88.4%. For the same compound, the growth with OVCAR-8 ovarian is 103%; in the test on OVCAR-5 ovarian, 93.3%; with OVCAR-4 ovarian it was 93.3%; in the test with IGROV1 ovarian, 99.7%; in the test with OVCAR-3 ovarian it was 105%; in the test on HS 578T breast it was 83.2%. Besides, in the test on NCI/ADR-RES ovarian, the growth is 105%.

Consider `C=C(C)[C@@H]1CC[C@]2(C)[C@H](CC[C@@H]3[C@@H]([C@@](C)(O)CCC=C(C)C)CC[C@]32C)[C@@]1(C)CCC(=O)N1CCN(C)CC1`, for which the growth with SK-MEL-2 melanoma is -88.5% [100 µM] (active); with EKVX NSCLC, -66.4% [100 µM] (active); in the test with SN12C renal, -95.6% [100 µM] (active); in the test with UO-31 renal it was -100% [100 µM] (active); in the test with TK-10 renal, -79.3% [100 µM] (active); with ACHN renal, -100% [100 µM] (active). Moreover, the growth with CAKI-1 renal was -90.7% [100 µM] (active); with A498 renal it was -96% [100 µM] (active); in the test on CCRF-CEM leukemia, -27.6% [100 µM] (active); in the test on MOLT-4 leukemia, -41.2% [100 µM] (active); in the test with SR leukemia it was 7.02% [100 µM] (active); with RPMI-8226 leukemia, -38.4% [100 µM] (active). Besides, the growth with OVCAR-8 ovarian was -65.6% [100 µM] (active); with OVCAR-5 ovarian, -93.3% [100 µM] (active); with SK-OV-3 ovarian it was -83.4% [100 µM] (active); with IGROV1 ovarian it was -82.5% [100 µM] (active); with OVCAR-3 ovarian it was -85.9% [100 µM] (active); in the test with HS 578T breast, -41.5% [100 µM] (active).

On to `[2H]C1([2H])CCN(C(=O)C2CC2)c2cc(NS(=O)(=O)c3ccc(-c4cccc(C(N)=O)c4)cc3)ccc21`, for which the growth is 7.75% (active) with SK-MEL-2 melanoma; 72.7% with EKVX NSCLC; 43.7% with SN12C renal; 77.8% with UO-31 renal; 64.2% with TK-10 renal; 73.5% with ACHN renal. Further, the growth in the test on CAKI-1 renal was 72.3%; with A498 renal, -0.663% (active); in the test with CCRF-CEM leukemia it was 30.7%; with MOLT-4 leukemia, 44.3%; in the test with SR leukemia, 38.1%; with RPMI-8226 leukemia, 37.1%. Besides, the growth was 53.9% in the test on OVCAR-8 ovarian; 60.6% with OVCAR-5 ovarian; 26.1% in the test with SK-OV-3 ovarian; 32.4% with IGROV1 ovarian; 12.4% with OVCAR-3 ovarian; 18.7% in the test with HS 578T breast. In addition, the growth with NCI/ADR-RES ovarian was 95%.
